# Screening data as filed in PubChem.
# This is a sample that favours compounds with a hit; in the whole collection about 3.4% have one here.
# TMEM16A inh: TMEM16A chloride channel inhibitors, primary screen, cell-based, HTS. Anoctamin-1 (Mus musculus), Q8BHY3. HEK293 TMEM16A/YFP iodide influx fluorescence, ionomycin. normalized B-score (activity score, 25-100; higher = stronger inhibition) at 10 µM. 310,000 tested, 1.2% active. AID 588511, 2011;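 active = ratio plate-corrected score three or more library SD toward inhibition, starting fluorescence score within five deviations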;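 also: score derived from kinetic fluorescence span divided by baseline fluorescence per well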
# Target sequence (Q8BHY3 whole entry, looked up): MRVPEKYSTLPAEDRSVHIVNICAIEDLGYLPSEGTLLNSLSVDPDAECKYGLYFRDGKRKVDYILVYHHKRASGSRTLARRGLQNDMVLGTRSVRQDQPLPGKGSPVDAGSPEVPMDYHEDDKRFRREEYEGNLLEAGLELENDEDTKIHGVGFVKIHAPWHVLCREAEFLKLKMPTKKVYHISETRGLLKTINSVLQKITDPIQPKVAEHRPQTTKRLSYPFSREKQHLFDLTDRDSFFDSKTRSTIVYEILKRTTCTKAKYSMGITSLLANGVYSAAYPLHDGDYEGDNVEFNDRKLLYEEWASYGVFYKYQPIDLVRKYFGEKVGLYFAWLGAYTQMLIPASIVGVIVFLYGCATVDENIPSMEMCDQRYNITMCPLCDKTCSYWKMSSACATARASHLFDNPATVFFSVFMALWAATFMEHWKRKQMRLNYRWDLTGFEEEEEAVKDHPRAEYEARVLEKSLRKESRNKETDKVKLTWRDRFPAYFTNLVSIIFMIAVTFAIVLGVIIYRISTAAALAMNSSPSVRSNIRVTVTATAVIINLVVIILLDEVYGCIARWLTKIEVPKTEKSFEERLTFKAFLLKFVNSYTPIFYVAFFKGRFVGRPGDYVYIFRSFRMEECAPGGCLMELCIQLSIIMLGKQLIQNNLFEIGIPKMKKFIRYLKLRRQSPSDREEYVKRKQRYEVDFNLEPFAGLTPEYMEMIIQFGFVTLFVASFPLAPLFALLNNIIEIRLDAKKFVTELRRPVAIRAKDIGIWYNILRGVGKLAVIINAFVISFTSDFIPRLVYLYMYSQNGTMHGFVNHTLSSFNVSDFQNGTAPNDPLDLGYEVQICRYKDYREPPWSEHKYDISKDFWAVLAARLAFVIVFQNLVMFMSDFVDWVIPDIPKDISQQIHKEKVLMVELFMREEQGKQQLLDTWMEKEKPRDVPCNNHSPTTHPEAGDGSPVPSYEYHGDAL
# MEKK2wt PB1 HTS: modulators of MEK5 binding to wildtype MEKK2, primary screen, biochemical, multiplex bead flow cytometry, Alexa488-MEK5. AID 1531, 2009. Mitogen-activated protein kinase kinase kinase 2 (Homo sapiens), Q9Y2U5. 290,000 tested, 1.1% active. Alexa488-MEK5 binding to MEKK2 WT; actives lie on both sides. binding response (% of control), % at 10 µM; in the data active = binding response below about 67% or above about 130%
# ANO1 activ: TMEM16A chloride channel activators or potentiators, primary screen, cell-based, HTS; Anoctamin-1 (Mus musculus), Q8BHY3; HEK293 TMEM16A/YFP-H148Q/I152L, iodide quench fluorescence; hits give low values; B-score at 10 µM; 340,000 tested, 0.3% active;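 active = fluorescence-ratio B-score plate-corrected deviation score at least 3 library SD below zero, with starting fluorescence score within 5 deviations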;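 also: channel opened by trigger with iodide after compound preincubation; score built on the fluorescence ratio of max minus min over baseline; more negative score means more quench and so TMEM16A activation or potentiation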
# MEKK3 PB1 HTS: modulators of MEKK3-MEK5 PB1 binding, primary screen, biochemical, wildtype MEKK3, multiplex bead flow cytometry, Alexa488-MEK5; Mitogen-activated protein kinase kinase kinase 3 (Homo sapiens), Q99759; bead-based flow cytometry, Alexa488-MEK5 binding to MEKK3; actives lie on both sides; 0 = blocked by unlabeled MEK5, 100 = vehicle; binding response (% of control), % at 10 µM; 290,000 tested, 1.4% active; AID 1529, 2009;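 active = binding response more than 3 SD above or below the average of its plate-row segment, actives on both sides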;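 also: Alexa488 bead fluorescence after subtracting the streptavidin-only scavenger bead signal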
# NTR1 agonist: agonists of human NTR1, primary screen, imaging, U2OS cells, beta-arrestin-GFP, high content | Neurotensin receptor type 1 (Homo sapiens), P30989 | NTR1-U2OS beta-arrestin-GFP spot imaging, agonist mode | activation, % at 20 µM | 330,000 tested, 0.17% active;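 active = activation at or above 40% of the spot to cytoplasm intensity ratio, with at least 20 cells analyzed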;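 also: 0% = DMSO without peptide and 100% = 100 nM NTR1 peptide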
# MEKK2 mut-MEK5: MEK5 binding signal on mutant MEKK2 PB1, primary screen, biochemical, multiplex bead flow cytometry, Alexa488-MEK5; AID 1530, 2009; 290,000 tested, 0.35% active; percent response, % at 10 µM; Alexa488-MEK5 binding to MEKK2 mutant; in the data active = percent response above about 24%, passing the limit was not always enough
# MEKK2wt confirm: modulators of MEK5 binding to wildtype MEKK2, confirmation, biochemical, single concentration, multiplex bead flow cytometry | shares compounds with MEKK3 PB1 HTS | Alexa488-MEK5 binding to MEKK2 WT; actives lie on both sides | binding response (% of control), % at 10 µM | 5,900 tested, 2.4% active; in the data active = binding response below about 16% or above about 210%; inactive = in between
# MEKK2mut-MEK5: mutant MEKK2 PB1-MEK5 binding signal retest – biochemical, single concentration, multiplex bead flow cytometry, confirmation; shares compounds with MEKK3 PB1 HTS; Alexa488-MEK5 binding to MEKK2 mutant; percent response, % at 10 µM; 5,900 tested, 2% active; in the data active = percent response mostly above about 71%, no sharp cut-off; inactive = mostly below about 38%;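 also: higher means compound restores mutant binding toward wildtype level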
# MEKK3-MEK5 inh: MEKK3 wild-type PB1 binding to MEK5, inhibitors, confirmation, biochemical, bead multiplex flow cytometry, single concentration, wildtype. binding response (% of control), % at 10 µM. shares compounds with MEKK3 PB1 HTS. Alexa488-MEK5 binding to MEKK3; hits give low values. 5,900 tested, 1.8% active;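 active = binding response below 72% of control, or above a set upper limit, though filed actives all read lower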;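 also: 100% = DMSO only wells and 0% = binding blocked by excess unlabeled MEK5; lower values mean stronger disruption of MEK5 binding to MEKK3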
# An asterisk follows results filed as active; i = inactive; . = no result given; [ ] = another dose, or the depositor's remark.
SMILES,TMEM16A inh,MEKK2wt PB1 HTS,ANO1 activ,MEKK3 PB1 HTS,NTR1 agonist,MEKK2 mut-MEK5,MEKK2wt confirm,MEKK2mut-MEK5,MEKK3-MEK5 inh
Fc1ccc(NCc2nnc(SCc3nnc(-c4ccccc4)o3)n2CC2CCCO2)cc1 (centres undefined),i,123,i,124*,0,6,91,-5,95
CCOC(=O)N1CCN(c2c(N3CCN(c4ccccc4F)CC3)c(=O)c2=O)CC1,i,82,i,72*[inhibitor],0,-5,75,-23,70*
CC(=O)N1CCc2cc(S(=O)(=O)Nc3ccc(C)cc3)ccc21,i,105,i,106,-1,7,.,.,.
O=c1cc(CN2CCCCC2)nc(C2CC2)[nH]1,i,102,i,99,0,0,.,.,.
O=C(Cc1ccc2c(c1)CCCC2)Nc1ccccc1Br,i,58,i,43*[inhibitor],3,-25,108,6,106
Cc1ccc(-n2cc(CNCCCn3cccn3)c(-c3cccc(C)c3)n2)cc1,i,138*,i,104,14,24,143,15,104
O=C1CC(N2CCN(c3ccc(F)cc3)CC2)C(=O)N1c1ccc2c(c1)OCO2 (centres undefined),i,1.0*[inhibitor],i,2.0*[inhibitor],-2,-84,103,4,102
CCCCN(CC)CCCNC(=O)c1cc2c(-c3ccc(OC)c(OC)c3)nn(C)c2s1,i,135*,i,108,1,23,107,13,102
Cc1cccc(OCCCC(=O)NNC(=O)c2ccc(F)cc2)c1,.,.,i,.,0,.,.,.,.
C#CCOCCOCCOCCNc1nc(N2CCN(C(=O)[C@H]([C@@H](C)CC)n3cc([C@@H](N)Cc4ccc(O)cc4)nn3)CC2)nc(N2CCN(C(=O)[C@H](Cc3ccc(O)cc3)n3cc([C@@H](N)C(C)CC)nn3)CC2)n1 (some centres undefined),i,191*,i,109,-6,58*,140,12,106
O=C(OCc1ccc(Cl)cc1)c1cccnc1Cl,i,80,i,89,0,-11,.,.,.
CC1(C)CC(=O)C2=C(C1)N(c1ccccc1)C(=O)CC2c1ccc(O)cc1 (centres undefined),i,79,i,94,-1,-11,.,.,.
COc1ccc(C2CC(=O)Oc3c(C(CCN4CCCCC4)c4ccc(N(C)C)cc4)c(OC)cc(OC)c32)cc1 (centres undefined),i,156*,i,95,16,17,141,28,105
COCCCNC(=O)c1cc2cc([N+](=O)[O-])cc(OC)c2oc1=O,i,51,i,39*[inhibitor],0,-16,105,5,105
CN(C)c1ccc(NC(=O)Cc2ccccc2)c2ccccc12,i,97,i,99,-2,-1,.,.,.
COc1ccccc1CN1CC(C(=O)N(Cc2cnn(C)c2)C(C)C)CCC1=O (centres undefined),i,106,i,101,-2,7,.,.,.
Cc1cccc(NS(=O)(=O)c2ccc(C)c(NS(=O)(=O)c3cccs3)c2)c1,.,.,i,.,0,.,.,.,.
Cc1cc(NC(=O)CCSc2ccccc2)ccc1Br,i,113,i,133*,3,-1,104,-4,105
Cc1cccc2cncc(OCc3nnc(SC(F)F)n3C)c12,i,80,i,73*[inhibitor],3,-2,107,5,108
Cc1cc(C)nc(SCC(=O)OCC(=O)Nc2nc3ccccc3s2)n1,i,112,i,107,9,3,.,.,.
O=C(NCCO)c1cc2c([nH]c3ccccc32)c(-c2ccccc2)n1,i,101,i,100,0,1,.,.,.
CCCN1C(=O)/C(=C\C=C2/Sc3ccccc3N2CC)SC1=S,.,7.0*[inhibitor],.,37*[inhibitor],.,-26,30,-28,71*
CCC(C)NC(=O)Cn1c(=O)n(-c2ccc(OC)cc2)c(=O)c2ccc(C(=O)NCc3ccc(C)cc3)cc21 (centres undefined),i,89,i,94,-1,-7,.,.,.
CC1(C)NC(=O)N(CC(O)CN2C(=O)CCC2=O)C1=O (centres undefined),i,100,i,99,1,-1,.,.,.
Cc1cc(NCCCn2ccnc2)n2nc(C)c(-c3ccccc3)c2n1,i,98,i,88,0,1,.,.,.
SMILES,TMEM16A inh,MEKK2wt PB1 HTS,ANO1 activ,MEKK3 PB1 HTS,NTR1 agonist,MEKK2 mut-MEK5,MEKK2wt confirm,MEKK2mut-MEK5,MEKK3-MEK5 inh
O=C1OC(/C(=C\Nc2cc(Cl)ccc2O)[N+](=O)[O-])c2ccccc21 (centres undefined),i,52,i,38*[inhibitor],1,-17,100,-1,103
Cc1[nH]c2ccccc2c1/C=N/Nc1nc2ccccc2[nH]1,i,140*,i,105,11,19,147,27,102
CCOC(=O)c1ccc(NC(=O)CN2C(=O)C(CC)SC(CC)C2=O)cc1 (centres undefined),i,109,i,148*,2,1,103,2,99
COc1ccc(C(=O)NNC(=O)C23CC4CC(CC(C4)C2)C3)cc1OC,.,.,i,.,0,.,.,.,.
CCCN1C2CCCC1CC(NC(=O)NC1CCCCC1)C2 (centres undefined),i,2.0*[inhibitor],i,2.0*[inhibitor],0,-14,101,2,100
CCN(C(=O)CSc1nnnn1-c1ccccc1)c1c(N)n(Cc2ccccc2)c(=O)[nH]c1=O,i,99,i,67*[inhibitor],1,0,105,7,108
Cc1ccc(NC(=O)C2CCN(S(=O)(=O)c3ccc4c(c3)CC(C)N4C(=O)C3CCC3)CC2)nc1 (centres undefined),i,101,i,100,0,6,.,.,.
